# Reference: PubChem BioAssay (NCI)
# This is part of a sample that, as a whole, favours compounds with a hit. Of some 83,000 tested, about 20% had one in any assay.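 Interpretation: 100, growth as untreated; towards 0, rising growth inhibition; 0, no net growth; 0 to -100, cell death. Compounds scoring below 10 were considered active.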 Unmarked numbers belong to inactive results. Activity calls are given as the source filed them.
# Test system: UO-31 renal
# Assay: NCI-60 one-dose screen, 48 h (100 = growth as untreated, 0 = no growth, -100 = all killed)
# Settings: 10 µM unless noted
row,Structure (SMILES),growth
1,COc1cc2oc(-c3cccc(NC(=O)c4cccc(Br)c4)c3)cc(=O)c2c(OC)c1OC,36.8%
2,O=C(Nc1nc2ccc(F)cc2s1)c1cccnc1Nc1ccc(Cl)cc1,56.2%
3,Nc1c(C(=O)Nc2ccncc2)sc2nc3c(cc12)CCCCCC3,78.4%
4,CC1(C)c2[nH]c3ccccc3c2C[C@]2(C)[C@H]3CC=C4[C@@H]5C[C@@](C)(C(N)=O)CC[C@]5(C)CC[C@@]4(C)[C@]3(C)CC[C@@H]12,47.3%

# Test system: TK-10 renal
# Assay: as above
# Settings: 10 µM unless noted
row,Structure (SMILES),growth
1,COc1cc(CNS(=O)(=O)c2ccc(C)cc2)ccc1OCc1cn(-c2ccc(Br)cc2)nn1,112%
2,Cc1ccc(Cl)cc1Nc1nc(C(F)(F)F)ccc1C(=O)N/N=C/c1cccnc1,24.3%
3,COc1cc2c(c(OC)c1OC)-c1ccc(OC)c(=O)cc1[C@@H](NC(=O)CCl)CC2,34.1%
4,Fc1ccc(Nc2nc3nonc3nc2Nc2ccc(I)cc2)cc1,-2.84% (active)
5,CO[C@H]1/C=C(/C)CCC[C@H](C)[C@H](O)[C@@H](C)C(=O)C(C)(C)[C@@H](O)CC(=O)O[C@@H]1/C(C)=C/c1csc(C)n1,18.8%
6,COCCn1c(-c2csc(-c3cn(C)c4ccc(OC)cc34)n2)cc2cccnc21,43.6%
7,CCNc1nc(-c2ccc(Cl)c(OC)c2)c(-c2ccnc(NCCCNS(=O)(=O)c3ccc(Cl)cc3)n2)s1,43.7%
8,O=C1COCCN1c1ccc(Nc2nc(Cl)nc(OCc3cn(Cc4ccccc4)nn3)n2)cc1,98.6%
